Screens: PubChem BioAssay, National Center for Advancing Translational Sciences (NCATS)
SW480 rerep = inducers of DNA re-replication in SW480 colon cancer cells. AID 624297. SW480 DNA re-replication, Hoechst DNA content imaging, 48 h. Potency, µM (highest dose often 46.1 µM), without a hit: at the top dose re-replication activation, hits mostly activators. 340,000 compounds, 1.8% hits; further: % of control where 0% means no effect; nearly all actives have a fitted effect of over 55% in size
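Compounds, transferred as 23 nL by pin tool, were incubated with cells for 48 hr; DNA content per nucleus was then quantified by Hoechst staining and fluorescence plate imaging.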
ELG1 DNA repair = ELG1-dependent DNA repair inhibition; HEK293T ELG1-luciferase reporter, luminescence, 16 h; DNA damage induced by 5-fluorouridine; Potency, µM (highest dose often 46.1 µM), for the others: at the top dose activity change, negative = inhibition, hits mostly inhibitors; 330,000 compounds, 2.3% hits; further: on the % scale 0 is the no-effect control and ±100 the full control effect; nearly all actives have a fitted effect of over 55% in size
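Step one: seed 2,000 cells per well. Step two: pin-transfer compound or DMSO alongside 5-fluorouridine. Step three: incubate 16 hr, 37 °C, 5% CO2. Step four: add ONE-Glo, wait 30 min, read luminescence.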
MCF10A rereplic = inducers of DNA re-replication in MCF 10A breast cells | MCF 10A DNA re-replication, Hoechst nuclear intensity, 48 h | 350,000 compounds, 2.9% hits | AID 624296 | Potency, µM (highest dose often 46.1 µM), for the others: at the top dose activity, positive = re-replication, hits mostly activators; further: % of control where 0% means no effect; nearly all actives have a fitted effect of over 50% in size
ELG1 genotox = inducers of genotoxicity in HEK293T ELG1-luciferase cells. HEK293T ELG1-luciferase reporter, luminescence, 16 h. Potency, µM (doses to about 46 µM), inactives show at the top dose activity change, positive = activation, actives largely listed as activators. 330,000 compounds, 1.3% hits. AID 504466; further: % of control where 0% means no effect; nearly all actives have a fitted effect of over 60% in size
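Genotoxic stress is detected as increased luminescence from luciferase-tagged ELG1 in HEK293T cells, measured with ONE-Glo after a 16 hr treatment at 37 °C.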
p53 reactivation = re-activators of mutant p53 | H1299 p53-A138V BP100-luciferase reporter, luminescence, 24 h | Potency, µM (top dose mostly 92.2 µM), for inactives: at the highest dose activity change, positive = activation, usual class: activators | 320,000 compounds, 0.063% hits; further: % of control where 0% means no effect; nearly all actives have a fitted effect of over 45% in size
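p53-null H1299 cells stably carrying temperature-sensitive p53-A138V and a BP100-luciferase reporter were pinned with compounds (4-point, 1:5 series) and held 24 hrs at 37 deg C. Luminescence was read 10 min after detection reagent.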
AT treatment = candidate therapy for ataxia-telangiectasia | F2112 A-T fibroblasts, KAP-1 phosphorylation AlphaLISA; neocarzinostatin DNA damage 30 min before lysis | 320,000 compounds, 0.19% hits | Potency, µM (top dose mostly 57.5 µM), for the others: top-dose activation, hits mostly activators; further: % of control where 0% means no effect; nearly all actives have a fitted effect of over 45% in size
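ATM-like activity read as KAP-1 phosphorylation via AlphaLISA donor/acceptor antibody pairs after lysis and 6 hr at 25C. Cells were ATM-null patient fibroblasts (F2112, hTERT), dosed 60 min, then exposed to the DSB inducer NCS for 30 min.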
* = called active by the depositor; ? = inconclusive; . = not tested or not shown; [ ] = dose if it differs, or a comment. Rows were chosen to be rich in hits. Some 7.1% of all compounds tested hit in one or more screens of this group. The call rests on the fitted dose curve; in most records, active means well fitted curve in the direction sought with a large enough effect; inconclusive means small, poorly fitted or top-dose-only effect, or another doubt; inactive means no such curve, though single readings can be large; an effect the other way counts as inactive or inconclusive. Potency means the concentration at half of the fitted maximal effect.

SMILES	SW480 rerep	ELG1 DNA repair	MCF10A rereplic	ELG1 genotox	p53 reactivation	AT treatment
CCC(C)N(C(=O)CSc1nc2ccc(OC)cc2[nH]1)C1CCS(=O)(=O)C1 (configuration not stated)	-6%	26%	-1%	0%	-1%	-5%
CCN(CC)CCNC(=O)c1ccc(N2CCCCC2)c(NS(=O)(=O)c2ccc(C)cc2)c1	26µM*	20%	5%	?	?	-1%
CCOc1ccc(-c2nnc(-c3cccs3)o2)cc1	-4%	?	?	?	22%	-1%
CSCCC(Nc1ncnc2ccc(Br)cc12)C(=O)O (configuration not stated)	1%	0%	2%	0%	-6%	2%
Cc1ccc2nc(-c3cccc(-c4cccc(Cl)c4)c3)c(NCc3ccccc3)n2c1	22%[9.22 µM]	?	7.3µM*	-5%	-1%	?
CN(C)c1ccc(C2CNC(c3ccc(Cl)c([N+](=O)[O-])c3)c3[nH]c4ccccc4c32)cc1 (configuration not stated)	15µM*	?	4.1µM*	-9%	9%	-3%
CN1CCN(C(=O)c2cnn3c(C(F)(F)F)cc(-c4cccs4)nc23)CC1	-479%	5.8µM*	-4%	2%	-14%	2%
COc1cc(/C=C/[N+](=O)[O-])ccc1OC(=O)/C=C/c1ccc(F)cc1	-6%	24%	-3%	?	13%	6%
CCOc1ccc(CSC(=N)N)cc1[N+](=O)[O-]	?	?	?	-1%	-8%	0%
CCCNC(=O)Cn1cnc2sc(C(=O)Nc3ccc4c(c3)OCO4)c(C)c2c1=O	-2%	?	-5%	?	-1%	4%
CCN(CC(=O)Nc1ccc(NC(C)=O)cc1)C(=O)c1ccc(C(=O)c2ccccc2)cc1	-11%	-5%	-9%	-1%	-3%	3%
CC(NC(=O)COC(=O)CCC(=O)c1ccc(F)cc1)c1ccccc1 (configuration not stated)	1%	26%	0%	2%	-2%	-5%
CCOC(=O)C1CCN(S(=O)(=O)c2ccc(OC)c(C(=O)N3CCCCC3)c2)CC1	2%	-2%	-6%	0%	-5%	-5%
CC1CCC(C(C)C)C(OC(=O)COC(=O)c2cc(O)ccc2N)C1 (configuration not stated)	26µM*	0%	23µM*	0%	-5%	13%
CCN(CC)c1ccc(/C=N/N(c2ccccc2)c2ccccc2)c(O)c1	?	-12%	?	0%	-13%	-2%
Cc1c(C(=O)Nc2ccccc2[N+](=O)[O-])csc1-c1ccccc1	7%	?	11%	4.6µM*	?	-3%
CC(C)(C)OC(=O)C[C@H]1C/C=C\C[C@@H](CC(=O)N(CCO)Cc2ccccc2)C(=O)NC[C@H](c2ccccc2)OC1=O	2%	18µM*	17%	-4%	1%	9%
CCOC(=O)c1cc(-c2ccc(F)cc2)nc2c1c(=O)[nH]c(=O)n2Cc1ccccc1	3%	29%	1%	?	-4%	6%
NC(=O)C1CCN(c2nc(C3CC3)nc3c2nnn3Cc2ccccc2Cl)CC1	-2%	-25%	21µM*	9%	2%	-2%
O=c1oc2ccccc2c(Nc2cc3ccccc3cc2O)c1[N+](=O)[O-]	?	?	2.1µM*	7%	?	-10%
O=C(/C=C\c1ccc(-c2ccccc2)o1)c1ccccc1	18%	?	23µM*	?	?	12%
Cc1ccc(-c2cc(C(=O)N3CCCCC3)c3ccccc3n2)cc1C	?	?	?	5%	?	14%
CC(=O)c1cccc(NC(=O)Cn2nc(-c3ccccc3Cl)ccc2=O)c1	-1%	-18%	0%	-4%	-5%	-3%
COc1ccc(NC(=O)c2ccc(Cl)nc2)cc1S(=O)(=O)N1CCCCC1	?	23µM*	?	-15%	3%	-4%
COc1cc([C@H]2c3cc4c(cc3[C@@H](O[C@H]3O[C@H]5CO[C@@H](C)O[C@H]5[C@@H](O)[C@@H]3O)[C@@H]3COC(=O)[C@H]23)OCO4)cc(OC)c1O	1.5µM*	.	?	.	.	.
SMILES	SW480 rerep	ELG1 DNA repair	MCF10A rereplic	ELG1 genotox	p53 reactivation	AT treatment
CC(=O)Nc1c(-c2ccc(Cl)cc2)c(=O)c2ccccc2n1C	-3%	12%	-18%	1%	-1%	-5%
c1cncc(-c2ccc3ncnc(NCc4ccc5c(c4)OCO5)c3c2)c1	-6%	?	2%	-4%	8%	-9%
Cc1ccc(NC(=O)/C=C/c2ccc([N+](=O)[O-])s2)c(C)c1	4.6µM*	?	1.6µM*	?	-46%	-9%
Cc1cc(C)cc(NC(=O)c2cccc(C(=O)Nc3cc(C)cc(C)c3)n2)c1	2%	2%	8%	-4%	12%	0%
COc1ccc(/C=C/C(=O)c2ccccc2)c(OC)c1	?	?	-1%	?	8%	29%
CN(C)c1ccc(N/C=C/C(=O)c2ccc(F)cc2)cc1	?	?	?	2.1µM*	?	-8%
COc1ccc2nc(C)cc(NCc3ccc(F)cc3)c2c1	?	?	18µM*	-12%	0%	-5%
O=C(Nc1ccc(S(=O)(=O)Nc2ncccn2)cc1)c1ccc(F)c(S(=O)(=O)N2CCOCC2)c1	-16%	-7%	1%	3%	0%	28µM*
COCc1cc(=O)[nH]c(/N=C(\N)Nc2cccc(C)c2)n1	6%	-11%	-184%[0.0737 µM]	-7%	-7%	-2%
Cc1ccc(NC(=O)CSc2nnc3ccc(-c4ccncc4)nn23)cc1	3%	5.8µM*	3%	-15%	-16%	2%
Cc1cc(C(=O)Nc2ccc(Cl)cc2)c(C)n1Cc1cccs1	?	?	?	2.3µM*	?	4%
COCCCNc1nc2c(-c3ccc(Cl)cc3)nnn2c2ccccc12	11%	16%	?	-1%	17%	6%
O=C(OCC(=O)N1CCCC1=O)C1CCN(S(=O)(=O)c2c(Cl)cccc2Cl)CC1	?	18%	-23%	-7%	-8%	-4%
NC(=S)N/N=C1\CC(c2ccc3c(c2)OCCO3)Oc2ccc(F)cc21 (configuration not stated)	-4%	-15%	6%	-6%	5%	0%
Oc1c(N=NC(=S)Nc2ccccc2F)c2ccccc2n1Cc1ccccc1Cl	3%	-19%	28%	-5%	-1%	-10%
O=C1N[C@@H](Cc2c[nH]c3ccccc23)COC(=O)[C@@H](Cc2ccc(F)cc2)C/C=C\C[C@H]1CC(=O)N(CCO)Cc1ccccc1	-14%	18µM*	?	-11%	2%	7%
O=C(O)c1cccc(Nc2nc(-c3cccnc3)nc3ccccc23)c1	2%	-8%	?	1%	-6%	-4%
